“And” between values parts separate entries of the source, which are not always exact repeats. Equal values may be shown once. Inconclusive results are not listed. The source holds several records for some structures; these can differ, active in one and inactive in another. The source made the active and inactive calls. How the source made its calls, unless noted: active means hit-call score of the fitted dose curve at least 0.9, where 1 is the maximum; inactive means score below 0.9.
What was measured:
[1] = biological target: Hepatocyte nuclear factor 3-beta (Homo sapiens) (UniProt Q9Y261); assay: ATG_FoxA2_CIS: Attagene CIS-FACTORIAL HepG2 Assay for human Forkhead box A2 (FOXA2) (AID 2282942); details: HepG2 cis-reporter transcription factor activity, 24 h; actives raise or lower the signal
Sequence of Hepatocyte nuclear factor 3-beta (Homo sapiens) (Q9Y261 whole entry, looked up): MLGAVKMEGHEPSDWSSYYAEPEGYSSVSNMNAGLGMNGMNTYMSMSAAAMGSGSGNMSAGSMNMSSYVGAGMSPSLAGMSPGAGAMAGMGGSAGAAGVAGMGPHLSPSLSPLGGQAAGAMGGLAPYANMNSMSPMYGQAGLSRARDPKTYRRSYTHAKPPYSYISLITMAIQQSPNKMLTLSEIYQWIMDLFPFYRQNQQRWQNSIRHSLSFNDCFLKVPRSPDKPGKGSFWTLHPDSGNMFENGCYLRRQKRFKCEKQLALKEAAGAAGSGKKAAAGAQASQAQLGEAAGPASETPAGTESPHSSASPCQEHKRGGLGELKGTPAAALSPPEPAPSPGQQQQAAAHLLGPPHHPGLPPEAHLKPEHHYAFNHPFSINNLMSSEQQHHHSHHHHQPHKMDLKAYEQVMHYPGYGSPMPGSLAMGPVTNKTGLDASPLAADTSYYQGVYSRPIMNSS
Outline: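 Endogenous transcription factor activity is captured via cis-element-driven reporter transcripts in transfected HepG2. Total RNA taken at 24 h post-dosing; labelled RT-PCR products resolved by capillary electrophoresis. Gain or loss fitted versus DMSO.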

[2] = ATG_NF_kB_CIS: Attagene CIS-FACTORIAL HepG2 Assay for human Nuclear Factor Kappa B (NF-kB) (AID 2282991); details: HepG2 Attagene cis-factorial NF-kB reporter mRNA; actives raise or lower the signal
Outline: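 Readout is reporter transcript level, gain or loss versus DMSO, measured 24 h post-dose via RT-PCR, fluorescent labelling and capillary electrophoresis. Human HepG2 liver cells carried transiently transfected CIS reporter constructs reflecting endogenous factors.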

[3] = biological target: Retinoic acid receptor RXR-alpha (Homo sapiens) (UniProt P19793); assay: ATG_RXRa_TRANS: Attagene TRANS-FACTORIAL HepG2 Assay for human Retinoid X Receptor alpha (RXRa) (AID 2283012; active means hit-call score of the fitted dose curve at least 0.9, where 1 is the maximum)
Sequence of Retinoic acid receptor RXR-alpha (Homo sapiens) (P19793 whole entry, looked up, the tested form may be a part): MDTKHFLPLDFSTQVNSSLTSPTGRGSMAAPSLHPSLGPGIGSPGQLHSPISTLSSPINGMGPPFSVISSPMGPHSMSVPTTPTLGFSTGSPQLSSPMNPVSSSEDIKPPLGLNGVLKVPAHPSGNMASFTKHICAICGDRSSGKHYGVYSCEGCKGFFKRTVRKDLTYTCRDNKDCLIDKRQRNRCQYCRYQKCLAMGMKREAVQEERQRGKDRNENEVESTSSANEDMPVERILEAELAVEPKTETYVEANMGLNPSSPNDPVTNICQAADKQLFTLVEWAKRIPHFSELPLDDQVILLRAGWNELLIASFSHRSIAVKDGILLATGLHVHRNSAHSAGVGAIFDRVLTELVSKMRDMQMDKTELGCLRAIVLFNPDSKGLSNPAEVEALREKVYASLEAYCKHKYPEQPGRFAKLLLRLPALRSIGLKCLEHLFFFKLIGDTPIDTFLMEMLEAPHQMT
Outline: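 HepG2 cells transiently transfected with multiplexed GAL4-UAS reporter units and chimeric NR-GAL4 fusions, dosed 24 h. Reporter mRNA measured by RT-PCR, FAM labelling, HpaI digestion and capillary electrophoresis; gain-of-signal fitted relative to DMSO baseline.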

[4] = biological target: human Retinoid X Receptor beta (RXRb), RXRB (gene 6257) (UniProt P28702); assay: ATG_RXRb_TRANS: Attagene TRANS-FACTORIAL HepG2 Assay for human Retinoid X Receptor beta (RXRb) (AID 2283013; active means hit-call score of the fitted dose curve at least 0.9, where 1 is the maximum)
Sequence of human Retinoid X Receptor beta (RXRb), RXRB (gene 6257) (P28702 whole entry, looked up, the tested form may be a part): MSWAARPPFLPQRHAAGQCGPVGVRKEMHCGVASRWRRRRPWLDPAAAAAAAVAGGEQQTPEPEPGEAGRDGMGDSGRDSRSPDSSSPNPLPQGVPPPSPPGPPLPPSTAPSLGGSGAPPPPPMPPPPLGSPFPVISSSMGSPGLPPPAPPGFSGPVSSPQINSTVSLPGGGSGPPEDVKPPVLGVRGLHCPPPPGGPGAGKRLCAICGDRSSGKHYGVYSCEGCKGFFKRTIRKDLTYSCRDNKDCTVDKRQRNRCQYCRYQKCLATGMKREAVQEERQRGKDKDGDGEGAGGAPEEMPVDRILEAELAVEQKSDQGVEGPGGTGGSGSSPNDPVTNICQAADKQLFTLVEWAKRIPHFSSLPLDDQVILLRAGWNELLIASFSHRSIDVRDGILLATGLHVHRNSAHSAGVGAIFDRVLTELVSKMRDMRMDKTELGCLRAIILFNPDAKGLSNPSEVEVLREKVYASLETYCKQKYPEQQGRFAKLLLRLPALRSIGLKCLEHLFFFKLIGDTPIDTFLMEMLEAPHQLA
Outline: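 HepG2 cells transiently transfected with multiplexed reporter units driven by GAL4-UAS and exogenous chimeric NR-Gal4 proteins; treated 24 h. Reporter mRNA measured by RT-PCR, 6-FAM labelling and capillary electrophoresis; gain-of-signal fitted versus DMSO baseline.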

CD38, CD38 (gene 952) = assay: BSK_SAg_CD38: BioMAP Diversity Plus: SAg Assay for CD38 Biomarker Activity (AID 2283087); details: primary human HUVEC with PBMC; actives raise or lower the signal
Outline: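 Fluorescence ELISA of cell-surface CD38 served as the read-out, with either increase or decrease fitted against DMSO controls. Cells were a human umbilical vein endothelium plus PBMC co-culture under SEB/TSST-1 stimulation, measured 24 h after dosing.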

[5] = read-out: Monocyte Chemoattractant Protein-1 (MCP1), CCL2 (gene 6347); assay: BSK_SAg_MCP1: BioMAP Diversity Plus: SAg Assay for Monocyte Chemoattractant Protein-1 (MCP1) Biomarker Activity (AID 2283090); details: primary human HUVEC with PBMC; actives raise or lower the signal
Outline: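 MCP-1 levels in the endothelial–PBMC SAg co-culture were quantified by ELISA at 24 h post-dosing; both increases and decreases versus DMSO scored. Cytotoxicity monitored by SRB total protein in parallel cultures.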

[6] = read-out: E-selectin (Homo sapiens) (UniProt P16581); assay: BSK_SAg_Eselectin: BioMAP Diversity Plus: SAg Assay for Eselectin Biomarker Activity (AID 2283091); details: primary human HUVEC with PBMC; actives raise or lower the signal
Outline: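 HUVEC co-cultured with PBMC, compound dosed then read at 24 h; E-selectin measured by ELISA. Activity fitted bidirectionally against DMSO as negative control and baseline.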

[7] = read-out: Monokine induced gamma interferon (MIG), CXCL9 (gene 4283); assay: BSK_SAg_MIG: BioMAP Diversity Plus: SAg Assay for Monokine induced gamma interferon (MIG) Biomarker Activity (AID 2283092); details: primary human HUVEC with PBMC; actives raise or lower the signal
Outline: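 Endothelial cells and PBMC were co-cultured, exposed to test chemicals, and sampled 24 h later. MIG was measured by ELISA, and responses were fitted in both directions relative to DMSO.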

[8] = read-out: Interleukin-8 (IL8), CXCL8 (gene 3576); assay: BSK_SAg_IL8: BioMAP Diversity Plus: SAg Assay for Interleukin-8 (IL8) Biomarker Activity (AID 2283094); details: primary human HUVEC with PBMC; actives raise or lower the signal
Outline: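 Human umbilical vein endothelial cells co-cultured with peripheral blood mononuclear cells; IL-8 measured by ELISA 24 h after chemical dosing. Bidirectional concentration-response fitting used DMSO as negative control and activity baseline.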

[9] = BSK_SAg_Proliferation: Cell Proliferation Assessment in the BioMAP Diversity Plus: SAg Assay (AID 2283095); details: primary human HUVEC with PBMC;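 further: relative cell number as total protein by SRB absorbance in sub-confluent culture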
Outline: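 Human umbilical vein endothelial cells co-cultured with peripheral blood mononuclear cells; total protein measured by sulforhodamine B staining (0.1% SRB after 10% TCA fixation), absorbance at 560 nm, at 96 h. Bidirectional fit against DMSO baseline.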

[10] = BSK_SAg_SRB: Viability Assessment in the BioMAP Diversity Plus: SAg Assay (AID 2283096); details: primary human HUVEC with PBMC;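 further: cells read one day after compound addition; hits may be either gain or loss of signal compared with DMSO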
Outline: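 Endothelial/PBMC primary human co-culture; compound 24 h; fix 10% TCA, stain 0.1% SRB, A560; protein content as cytotoxicity proxy; bidirectional curve fit, DMSO = baseline.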

[11] = read-out: Interferon-inducible T-cell alpha chemoattractant (ITAC), CXCL11 (gene 6373); assay: BSK_hDFCGF_ITAC: BioMAP Diversity Plus: hDFCGF Assay for Interferon-inducible T-cell alpha chemoattractant (ITAC) Biomarker Activity (AID 2284251); details: primary human foreskin fibroblasts
Outline: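 ELISA readout of I-TAC after 24 h chemical exposure; human dermal foreskin fibroblast primary cells. Positive-direction fitting vs DMSO baseline. Parallel SRB total-protein staining (0.1% SRB after 10% TCA fixation, 560 nm) flags cytotoxicity.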

[12] = read-out: Intercellular Adhesion Molecule 1 (ICAM1), ICAM1 (gene 3383); assay: BSK_BE3C_ICAM1: BioMAP Diversity Plus: BE3C Assay for Intercellular Adhesion Molecule 1 (ICAM1) Biomarker Activity (AID 2284278); details: primary human bronchial epithelial cells
Outline: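 Primary human bronchial epithelial cells were exposed to compound for 24 h, after which cell-surface ICAM-1 was quantified by ELISA. Activity was fitted in the gain-of-signal direction against DMSO as negative control and baseline.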

[13] = read-out: Epidermal growth factor receptor (EGFR), EGFR (gene 1956); assay: BSK_BE3C_EGFR: BioMAP Diversity Plus: BE3C Assay for Epidermal growth factor receptor (EGFR) Biomarker Activity (AID 2284281); details: primary human bronchial epithelial cells
Outline: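 Primary human lung bronchial epithelial cells; compound, 24 h; EGFR measured by ELISA; positive-direction fit vs DMSO baseline.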

KRT18 (gene 3875) = assay: BSK_BE3C_Keratin818: BioMAP Diversity Plus: BE3C Assay for Keratin 818 Biomarker Activity (AID 2284282); details: primary human bronchial epithelial cells
Outline: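 Human primary bronchial epithelial cells in the BE3C system were exposed to test chemical for 24 h, then Keratin 8/18 was quantified by ELISA. Activity was fitted in the positive direction against DMSO as negative control and baseline.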

[14] = read-out: Matrix Metallopeptidase 9 (MMP9), MMP9 (gene 4318); assay: BSK_BE3C_MMP9: BioMAP Diversity Plus: BE3C Assay for Matrix Metallopeptidase 9 (MMP9) Biomarker Activity (AID 2284283); details: primary human bronchial epithelial cells
Outline: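 Human primary bronchial epithelial cells in the BE3C system were dosed with compound for 24 h. MMP-9 was measured by ELISA, and the positive-direction response was fitted relative to DMSO as baseline. Parallel SRB staining gauged cytotoxicity.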

[15] = read-out: TIMP metallopeptidase inhibitor 2 (TIMP2), TIMP2 (gene 7077); assay: BSK_hDFCGF_TIMP2: BioMAP Diversity Plus: hDFCGF Assay for TIMP metallopeptidase inhibitor 2 (TIMP2) Biomarker Activity (AID 2284289); details: primary human foreskin fibroblasts
Outline: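 Primary human foreskin fibroblasts in the hDFCGF system, dosed for 24 h; TIMP-2 level measured by ELISA, fitted in the positive direction against DMSO; cytotoxicity checked in parallel by sulforhodamine B total protein staining.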

[16] = read-out: Thrombomodulin, THBD (gene 7056); assay: BSK_LPS_Thrombomodulin: BioMAP Diversity Plus: LPS Assay for Thrombomodulin Biomarker Activity (AID 2284296); details: primary human HUVEC with PBMC
Outline: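 Human umbilical vein endothelial cells co-cultured with PBMC and stimulated with LPS; cell-surface thrombomodulin measured by ELISA 24 hours after compound. Gain or loss versus DMSO; cytotoxicity checked by SRB staining in parallel cultures.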

CD69, CD69 (gene 969) = assay: BSK_LPS_CD69: BioMAP Diversity Plus: LPS Assay for CD69 Biomarker Activity (AID 2284303); details: primary human HUVEC with PBMC
Outline: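 Human umbilical vein endothelial cells co-cultured with PBMC under LPS stimulation, chemical exposure 24 h; cell-surface CD69 measured by ELISA and fitted in the positive direction versus DMSO.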

[17] = biological target: human Vitamin D Receptor (VDR), VDR (gene 7421) (UniProt P11473); assay: ATG_VDR_TRANS: Attagene TRANS-FACTORIAL HepG2 Assay for human Vitamin D Receptor (VDR) (AID 2283022; active means hit-call score of the fitted dose curve at least 0.9, where 1 is the maximum)
Sequence of human Vitamin D Receptor (VDR), VDR (gene 7421) (P11473 whole entry, looked up, the tested form may be a part): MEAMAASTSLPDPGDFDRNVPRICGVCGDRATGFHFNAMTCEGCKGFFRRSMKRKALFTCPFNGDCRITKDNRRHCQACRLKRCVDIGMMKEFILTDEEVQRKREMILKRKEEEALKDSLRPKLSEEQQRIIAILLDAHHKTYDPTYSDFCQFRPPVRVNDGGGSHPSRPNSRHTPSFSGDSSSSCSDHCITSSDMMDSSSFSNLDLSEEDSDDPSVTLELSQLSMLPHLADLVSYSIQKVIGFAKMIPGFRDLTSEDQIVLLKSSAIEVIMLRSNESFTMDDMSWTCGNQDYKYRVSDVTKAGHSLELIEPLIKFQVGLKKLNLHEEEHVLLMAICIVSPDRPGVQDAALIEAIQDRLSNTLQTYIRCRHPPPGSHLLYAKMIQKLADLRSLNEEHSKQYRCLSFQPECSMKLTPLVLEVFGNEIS
Outline: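 HepG2 cells were transiently transfected with multiple GAL4-UAS reporter units, so signal reflects exogenous chimeric receptor-Gal4 activity. After 24 h compound exposure, reporter mRNA was measured by RT-PCR, fluorescent labelling and capillary electrophoresis, fitted for gain of signal versus DMSO.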

Measured: AC50

Sequence of E-selectin (Homo sapiens) (P16581 whole entry, looked up): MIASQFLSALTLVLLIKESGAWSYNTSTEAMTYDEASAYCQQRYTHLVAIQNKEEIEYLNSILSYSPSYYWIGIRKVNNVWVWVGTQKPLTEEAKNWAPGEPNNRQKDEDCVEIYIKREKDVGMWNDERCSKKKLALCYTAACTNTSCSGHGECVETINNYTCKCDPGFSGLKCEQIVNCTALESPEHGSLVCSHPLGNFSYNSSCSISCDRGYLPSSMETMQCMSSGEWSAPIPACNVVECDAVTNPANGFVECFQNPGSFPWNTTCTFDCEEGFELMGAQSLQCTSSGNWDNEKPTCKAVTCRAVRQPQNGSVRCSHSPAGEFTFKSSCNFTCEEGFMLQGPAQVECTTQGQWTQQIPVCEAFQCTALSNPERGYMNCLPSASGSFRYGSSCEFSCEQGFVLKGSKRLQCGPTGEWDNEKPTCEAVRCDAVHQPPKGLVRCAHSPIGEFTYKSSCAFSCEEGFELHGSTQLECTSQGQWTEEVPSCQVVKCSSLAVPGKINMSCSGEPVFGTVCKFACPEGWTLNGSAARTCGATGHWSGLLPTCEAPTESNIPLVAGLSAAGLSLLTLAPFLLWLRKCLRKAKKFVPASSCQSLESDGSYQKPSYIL

CCC(=O)OCc1ccc(OC)cc1
inactive: [1] | [2] | [3] | [4]

Cc1c(C(N)=O)cc([N+](=O)[O-])cc1[N+](=O)[O-]
inactive: CD38, CD38 (gene 952) | [5] | [6] | [7] | [8] | [9] | [10] | [11] | [12] | [13] | KRT18 (gene 3875) | [14] | [15] | [16] | CD69, CD69 (gene 969)
active: [14] 15.4 µM | [16] 149 nM

CCCCCCC1CCCC(=O)O1 (centres undefined)
inactive: [3] | [17]

CC(C)C1OCCN1CCOC(=O)NCCCCCCNC(=O)OCCN1CCOC1C(C)C (centres undefined)
not listed: [1] | [2] | [3] | [4] | [17]
inactive: all other assays above

O=[N+]([O-])c1cc(S(=O)(=O)Nc2ccccc2)ccc1Nc1ccccc1
active: CD38, CD38 (gene 952) 25 µM and 26 µM | [5] 28.5 µM and 28.6 µM | [6] 12.1 µM and 19.5 µM | [7] 34.1 µM and 35.3 µM | [8] 20 µM and 14.4 µM | [9] 15 µM and 25.7 µM | [10] 29.3 µM and 31.8 µM | [11] 27.4 µM and 24 µM | [12] 29.2 µM and 37 µM | [13] 20 µM and 19.6 µM | KRT18 (gene 3875) 32 µM | [14] 33.4 µM and 20 µM | [15] 29.8 µM and 30.3 µM | [16] 20 µM and 28.1 µM | CD69, CD69 (gene 969) 13.2 µM and 10.7 µM
inactive: KRT18 (gene 3875)

CCOc1ccc2c(c1)C(C)CC(C)(C)N2 (centres undefined)
active: [4] 37.7 µM
inactive: [2] | [17]

CC/C=C\CCCCCO
inactive: [1] | [3]

CCCc1c(OCCCCc2nn[nH]n2)ccc(C(C)=O)c1O
inactive: [2] | [3] | [17]
active: [4] 20.4 µM

COc1ccc(C(=O)c2ccccc2O)c(O)c1
inactive: CD38, CD38 (gene 952) | [5] | [6] | [7] | [9] | [10] | [11] | [12] | [13] | KRT18 (gene 3875) | [15] | [16] | CD69, CD69 (gene 969)
active: [8] 29.5 µM and 24.6 µM | [11] 28.3 µM | [14] 10.2 µM and 17.3 µM

COC(=O)CCSCCC(=O)OC
inactive: [1] | [2]

CCC[Si](OC(C)=O)(OC(C)=O)OC(C)=O
inactive: CD38, CD38 (gene 952) | [5] | [6] | [7] | [8] | [9] | [10] | [11] | [12] | [13] | KRT18 (gene 3875) | [14] | [15] | [16] | CD69, CD69 (gene 969)
active: CD69, CD69 (gene 969) 327 nM

CCCCCC1CCCC(=O)O1 (centres undefined)
inactive: [1] | [2] | [3] | [4] | [17]

Cc1ccccc1S(=O)(=O)O
inactive: [1] | [3]

O=C1CCCCCCCCCCCCCC1
active: [3] 26.5 µM | [4] 13 µM
inactive: [1] | [2] | [17]

CCCCNC(N)=O
inactive: [1] | [2] | [3] | [4] | [17]
